This is part of a sample that, as a whole, favours compounds with a hit. Of some 79,000 tested, about 15% had one in any assay. Rule as the data show it: active = growth inhibition above about 70%; inactive = the rest.
Legend:
[1] = NCI Yeast Anticancer Drug Screen. Data for the rad50 strain (AID 155);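 also: 0% = growth of vehicle-only cultures of the same strain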; conditions: S. cerevisiae rad50 strain growth inhibition; at 50.0 µM; active compounds read high
In short: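 Yeast carrying a defined DNA repair defect were exposed to test compounds, and growth was compared with vehicle-treated controls to give percent inhibition.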

[2] = NCI Yeast Anticancer Drug Screen. Data for the mec2-1 strain (AID 157); conditions: S. cerevisiae mec2-1 strain, at 50.0 µM, active compounds read high
In short: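 mec2-1 yeast strain, carrying an alteration in DNA damage repair or cell cycle control, was exposed to compounds; growth inhibition was measured relative to vehicle-treated controls.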

[3] = NCI Yeast Anticancer Drug Screen. Data for the sgs1 mgt1 strain (AID 161);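 also: 0% = growth of cultures given vehicle only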; conditions: S. cerevisiae sgs1 mgt1 strain, at 50.0 µM, active compounds read high
In short: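 Percent growth inhibition was derived by comparing compound-exposed mutant yeast with vehicle-exposed cultures. The strain carries alterations in DNA damage repair.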

[4] = NCI Yeast Anticancer Drug Screen. Data for the cln2 rad14 strain (AID 165);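 also: 0% = growth equal to vehicle treated cultures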; conditions: S. cerevisiae cln2 rad14 strain, at 50.0 µM, active compounds read high
In short: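 Yeast carrying cln2 and rad14 alterations (cell cycle control and DNA damage repair) were exposed to compounds. Growth inhibition was measured against vehicle-treated controls.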

[5] = NCI Yeast Anticancer Drug Screen. Data for the bub3 strain (AID 167); conditions: S. cerevisiae bub3 mutant strain, at 50.0 µM, active compounds read high
In short: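 Compounds were applied to a genetically altered yeast strain carrying a cell-cycle control defect. Growth inhibition was scored against vehicle-treated controls.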

[6] = NCI Yeast Anticancer Drug Screen. Data for the mlh1 rad18 strain (AID 175); conditions: S. cerevisiae mlh1 rad18 strain growth inhibition; at 50.0 µM; active compounds read high
In short: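 Growth inhibition of the yeast strain was measured after compound exposure and expressed relative to vehicle-treated controls. The strain carries defined defects in DNA damage repair.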

Measured: growth inhibition

CCCCn1cnnc1NS(=O)(=O)c1cc(C)c(Cl)cc1SCC(=O)O
inactive: [1] -20.5% | [2] -5.25% | [3] 6.15% | [4] 0.4% | [5] -13.8% | [6] -5.5%

CCOC(=O)Cc1nc2sc3c(c2c(=O)[nH]1)CCCC3
inactive: [1] 10.4% | [2] 1.8% | [3] 22.4% | [4] -0.9% | [5] 3.9% | [6] 17.2%

CC(C)=CCC/C(C)=C/c1cc(C(=O)O)c2c(ccc3ccccc32)n1
inactive: [1] 9.6% | [2] 10.5% | [3] 6.7% | [4] 11.3% | [5] 25.1% | [6] 14.3%

O=C(Nc1cccc2ccccc12)OCCBr
inactive: [1] 6.85% | [2] -9.95% | [3] 3.25% | [4] 7% | [5] -10.2% | [6] -7.4%

Cc1ccccc1S(=O)(=O)N1C(=O)c2ccccc2S1(=O)=O
inactive: [1] 12.8% | [2] -13.8% | [3] 5.35% | [4] 10.2% | [5] 5.15% | [6] -13.8%

C#CC(C)(O)CCCCCCC (centres undefined)
inactive: [1] 18.3% | [2] -27.1% | [3] 4% | [4] -22.8% | [5] -12.4% | [6] 5%

CC(C)=C(CSC#N)S(=O)(=O)c1ccc(C)cc1
inactive: [1] 0.45% | [2] 14.2% | [3] 7.1% | [4] -5.1% | [5] 36.9% | [6] 14.7%

Nc1cccc(OCCOc2ccccc2[N+](=O)[O-])c1
inactive: [1] 5% | [2] 26.6% | [3] 28.1% | [4] -4.7% | [5] 29.5% | [6] 18.9%

COc1cc2nc(C(O)C(O)c3nc4cc(OC)c(OC)cc4[nH]3)[nH]c2cc1OC (centres undefined)
inactive: [1] -8% | [2] 3.35% | [3] 19.6% | [4] 6.85% | [5] -1.1% | [6] 38.7%

COc1cc(OC)nc(NS(=O)(=O)c2ccc(N)cc2)n1
inactive: [1] 6% | [2] -3.8% | [3] 20.9% | [4] 19.6% | [5] 10.3% | [6] 6.65%

OC1CCC(C#CC#CC2CCC(O)CC2)CC1 (centres undefined)
inactive: [1] 2.05% | [2] -34.2% | [3] 3.05% | [4] 2.25% | [5] -23.7% | [6] -1.7%

CC(C)(Oc1ccc(C(=O)c2ccc(Cl)cc2)cc1Cl)C(=O)N1CCN(CCO)CC1
inactive: [1] -18.9% | [2] -8.65% | [3] 15.9% | [4] 12.3% | [5] 11.3% | [6] 12.9%

CC1(C)CCC2(C)CCC3(C)C(=CCC4C5(C)CCC(O)C(C)(C)C5CCC43C)C2C1 (centres undefined)
inactive: [1] 0.85% | [2] 6.3% | [3] -10.2% | [4] 16.2% | [5] 4.25% | [6] 0.5%

Cc1ccc(S(=O)(=O)c2c(N)c3nccn3c3nc4ccccc4nc23)cc1
inactive: [1] -52.2% | [2] -68.2% | [3] -77.5% | [4] -38.8% | [5] -62.1% | [6] -88.8%

CC1CC([NH-])C([NH-])C(C)(C)C1.[Cl][Pt+2][Cl] (centres undefined)
inactive: [1] -4.35% | [2] -4.25% | [3] -9.95% | [4] -12.2% | [5] -10.8% | [6] -49.2%

COC(=O)c1nc(N)nc(C(=O)OC)c1C(=O)c1c(C)[nH]c2ccccc12
inactive: [1] -9.85% | [2] -20% | [3] -36.9% | [4] -30.1% | [5] -28.4% | [6] -25.6%

O=C(N/N=C/c1ccc(Cl)cc1Cl)C(O)(c1ccccc1)c1ccccc1
inactive: [1] 17.4% | [2] 16.1% | [3] 10.2% | [4] 22.9% | [5] 10.7% | [6] 19.3%

CCCCNC(=O)C(c1ccccc1)c1ccccc1
inactive: [1] 22.1% | [2] 14.9% | [3] 10.8% | [4] -12.3% | [5] 14.3% | [6] 4.2%

CNC(=O)C1CCCN1C(=O)C(Cc1cnc[nH]1)NC(=O)C1CCC(=O)N1 (centres undefined)
inactive: [1] -21.2% | [2] -13.9% | [3] -11.6% | [4] 11.9% | [5] -14.1% | [6] -16.8%

Nc1nc(Cl)nc(Nc2ccc(-c3cc4ccc(-c5ncc[nH]5)cc4[nH]3)cc2)n1
inactive: [1] 15.5% | [2] 45.5% | [3] 45.4% | [4] 31.7% | [5] -3.6% | [6] 62.6%

COC(=O)C1CN(c2ccccc2)CCC1=O (centres undefined)
inactive: [1] -28.9% | [2] -31.8% | [3] -0.55% | [4] -35.7% | [5] -10.3% | [6] -12.7%

OCc1ccc(-c2ccccc2)cc1
inactive: [1] 4.4% | [2] -14.6% | [3] 4.6% | [4] 8% | [5] 3.7% | [6] 28.8%

Cc1ccc2c(c1)nc(N)n[n+]2[O-]
inactive: [1] 2.85% | [2] -14.7% | [3] -3.4% | [4] 3.25% | [5] -8.95% | [6] -39.5%

CC(=O)O[C@H]1CC[C@]2(C)[C@H]3C(=O)C=C4[C@@H]5C[C@@](C)(C(=O)O)CC[C@]5(C)CC[C@@]4(C)[C@]3(C)CC[C@H]2C1(C)C
inactive: [1] 31.2% | [2] 23.8% | [3] 41.5% | [4] 52.1% | [5] 26% | [6] -5.75%

O=C(Nc1ccn(C2OC(CO)C(O)C2O)c(=O)n1)Nc1ccn(C2OC(CO)C(O)C2O)c(=O)n1 (centres undefined)
inactive: [1] 22.5% | [2] -17.6% | [3] -4.95% | [4] -35.8% | [5] -1.2% | [6] 17.6%

CN(C)c1ccc(/C=C(\C#N)c2c(Cl)cccc2Cl)cc1
inactive: [1] -13.9% | [2] -8.55% | [3] -11.1% | [4] -25.4% | [5] 8.3% | [6] -5.75%

CC1=[N+]([O-])C2(CCCC2)N(O)C1(C)C
inactive: [1] -13.8% | [2] -0.7% | [3] 9.7% | [4] 19.5% | [5] -6.25% | [6] 12.8%

COC(=O)CCCCCCC/C=N/Nc1ccc([N+](=O)[O-])cc1[N+](=O)[O-]
inactive: [1] 6.9% | [2] 22% | [3] 4.7% | [4] 8.85% | [5] 7.3% | [6] 17.4%

Cc1cc(NS(=O)(=O)c2ccc(Nc3c4ccccc4nc4c(C(=O)NCCN(C)C)ccc(Cl)c34)cc2)no1
inactive: [1] -9.25% | [2] 17.1% | [3] -2.4% | [4] 6.1% | [5] -3.25% | [6] 63.5%

COC(=O)c1nnn(-c2cccc(Cl)c2)c1C(=O)c1ccc(Cl)c(Cl)c1
inactive: [1] -6.55% | [2] 5.55% | [3] 7.5% | [4] -5.25% | [5] -8.9% | [6] 11.8%

O=c1c2ccccc2[nH]c2ccc(O)cc12
inactive: [1] 1.45% | [2] -7.95% | [3] 4.8% | [4] -3.25% | [5] 3.2% | [6] 16.4%

CCOC(=O)c1ccc(C#N)cc1
inactive: [1] -8% | [2] -57.3% | [3] -11.2% | [4] -7.6% | [5] -15.7% | [6] 5.45%

O/N=C/c1ncccc1C1OCCO1
inactive: [1] 9.45% | [2] -0.55% | [3] -2.35% | [4] 9.8% | [5] -6.7% | [6] 14.7%

CSSC(SC)SC
inactive: [1] 31.9% | [2] -7.85% | [3] 13.6% | [4] -21.1% | [5] -11.6% | [6] 29.6%

Cc1csc(-n2nc(C)cc2C)n1
inactive: [1] -5.35% | [2] -23.1% | [3] -37.2% | [4] 6.75% | [5] -30.9% | [6] -6.05%

CS/C(N)=N\C(=O)N(C)C
inactive: [1] 2.75% | [2] -14.5% | [3] -4.45% | [4] -20.6% | [5] -8.55% | [6] 3.65%

CC(C)(C)COc1ccc2c(c1)C1=NC2=NC2=NC(=NC3=NC(=NC4=NC(=N1)c1ccc(OCC(C)(C)C)cc14)c1ccc(OCC(C)(C)C)cc13)c1ccc(OCC(C)(C)C)cc12
inactive: [1] 12.8% | [2] 1.1% | [3] -10.1% | [4] -14.6% | [5] -5.45% | [6] 18.4%

CCCCN1C(=O)c2ccccc2C1=O
inactive: [1] 5.55% | [2] -10.7% | [3] 27.2% | [4] 7.9% | [5] 9.45% | [6] 13.4%

c1ccc2c(c1)[nH]c1ccccc12
inactive: [1] -30.9% | [2] -15.9% | [3] 1.65% | [4] -3.05% | [5] -5.5% | [6] 7.05%
